The values that follow come from PubChem BioAssay AID2563 (Broad Institute, 2010).

Screen size: about 290,000 compounds; about 800 (0.28%) were called active. This is one part of a sample in which actives are shown more often than they occur.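 The calls were made as follows: active = fall in fluorescence gain of 50% or more versus controls, with final raw signal at or below 3038400; inconclusive = same 50% fall but final raw signal above 3038400; inactive = fall in fluorescence gain under 50%.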

In this test the target is CAAX prenyl protease 2 (Saccharomyces cerevisiae (strain ATCC 204508 / S288c)) (UniProt Q03530). Nature of the test: yeast Rce1p protease inhibitors, primary screen, biochemical, fluorescence, cell-free homogeneous (AID 2563). As to conditions: yeast membranes, quenched prenylated peptide cleavage fluorescence.
Chain of CAAX prenyl protease 2 (Saccharomyces cerevisiae (strain ATCC 204508 / S288c)) (Q03530 whole entry, looked up): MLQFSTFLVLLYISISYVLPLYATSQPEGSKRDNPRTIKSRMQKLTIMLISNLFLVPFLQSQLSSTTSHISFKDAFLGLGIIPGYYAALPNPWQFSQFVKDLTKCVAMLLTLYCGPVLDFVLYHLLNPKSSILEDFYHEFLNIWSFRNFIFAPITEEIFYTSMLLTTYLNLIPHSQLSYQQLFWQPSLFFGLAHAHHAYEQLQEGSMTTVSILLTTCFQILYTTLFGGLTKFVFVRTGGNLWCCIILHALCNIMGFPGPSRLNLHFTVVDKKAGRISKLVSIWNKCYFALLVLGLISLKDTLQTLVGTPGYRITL
In the case of `COc1cc(Cn2c(N)c(C(=O)NCc3ccco3)c3nc4ccccc4nc32)cc(OC)c1OC`, the call was active.

For the compound `CCOC(=O)c1c(N)n(Cc2ccccc2)c2nc3ccccc3nc12`, the call was inactive.

As for `CCOC(=O)c1c(N)n(CCN2CCOCC2)c2nc3ccccc3nc12`, the call was inactive.

Turning to `COC(=O)C1=C(c2cc3ccccc3s2)C[C@@H]2CC[C@H]1N2C(=O)NCCO`, the outcome was inactive.

With `Cc1cc(N2C(=O)C3CCCN3C2c2ccc(Cl)c(Cl)c2)no1` (stereo not given), the compound was called inactive.
